A549 tox = counter-screen for Nrf2 inhibitors: cytotoxicity in A549 cells. A549 ARE-Fluc cells, CellTiter-Fluor viability, 18-24 h. Potency, µM (top dose mostly 46 µM), for inactives: top-dose activity change, negative = cytotoxicity, most hits filed as inhibitors. 390,000 compounds, 0.16% hits; also: potency is read from the fitted curve at half-maximal effect; % is scaled to controls: 0 for no effect and ±100 for the full control effect
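A549 ARE-Fluc cells in 5% FBS OPTI-MEM, 5000 cells/well, rested 2 h then exposed to compounds in concentration-response for 18-24 h at 37 °C. Viability by CellTiter-Fluor fluorescence (Ex 405/Em 525) after 30 min; luciferase luminescence (BugLite, 15 min, RT) read afterwards.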
TCR activator = activators of T cell receptors; primary human leukocytes, anti-CD3, IL-2 HTRF, 48 h; Potency, µM (top dose mostly 9.22 µM), for the others: at the top dose activation of IL-2 secretion, usual class: activators; 330,000 tested, under 10 active; AID 504894; also: % of control where 0% means no effect
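HTRF read-out of IL-2 secretion: europium cryptate donor excited at 320nm, d2 acceptor emission at 665nm. Cells were primary human leukocytes incubated 48 hr with compounds and a-CD3 beads, supplying TCR signal only.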
AT treatment = potential ataxia-telangiectasia treatments restoring KAP-1 phosphorylation. F2112 A-T fibroblasts, KAP-1 phosphorylation AlphaLISA; neocarzinostatin DNA damage 30 min before lysis. Potency, µM (doses to about 57.5 µM), without a hit: at the highest dose activation, hits mostly activators. 320,000 compounds, 0.19% hits. AID 485349; also: potency is read from the fitted curve at half-maximal effect; % of control where 0% means no effect; nearly all actives have a fitted effect of over 45% in size
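ATM-like activity read as KAP-1 phosphorylation via AlphaLISA donor/acceptor antibody pairs after lysis and 6 hr at 25C. Cells were ATM-null patient fibroblasts (F2112, hTERT), dosed 60 min, then exposed to the DSB inducer NCS for 30 min.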
Nrf2 block = blocks Nrf2 signaling. Potency, µM (doses to about 46 µM), for inactives: at the highest dose activity change, negative = inhibition, usual class: inhibitors. A549 ARE-Fluc reporter, luciferase luminescence, 18-24 h. 360,000 compounds, 2.1% hits; also: potency is read from the fitted curve at half-maximal effect; % is scaled to controls: 0 for no effect and ±100 for the full control effect; nearly all actives have a fitted effect of over 60% in size
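Cells were seeded and rested 2 h, then exposed to compounds for 18-24 h. CellTiter-Fluor was read first as a viability measure. BugLite was added 15 min before the final luminescent read of ARE-luciferase activity in A549 cells.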
CCT chaperon mod = cytosolic chaperonin activity modulation | purified chaperonin ATPase assay, HTRF ADP detection, 30 min | activity change, % (no concentration beside the values), hits read low | 360,000 compounds, 0.3% hits | AID 651819; in the data active = activity change below about -30%; also: % is scaled to controls: 0 for no effect and ±100 for the full control effect
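Nucleotide hydrolysis assay: TRiC at 20–40 nM final (set by batch activity) with 10 uM ATP, 30 min at 37 °C, in presence of 76 uM compound. Detection by competitive ADP HTRF, 30 min ambient.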
Nrf2 ARE act = activators of Nrf2 (ARE) signaling; AREc32 ARE-luciferase reporter (MCF7-derived line), luminescence, 24 h; Potency, µM (top dose mostly 46.1 µM), without a hit: top-dose activation, most hits filed as activators; 410,000 compounds, 0.31% hits; also: potency is read from the fitted curve at half-maximal effect; % of control where 0% means no effect; nearly all actives have a fitted effect of over 65% in size
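AREc32 cells carrying an ARE-driven firefly luciferase, 1000 cells/well in OPTI-MEM with 5% FBS, dosed after overnight attachment and incubated 24 hr at 37 deg C. Steady-Glo luminescence read after 30 min at RT.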
* marks the source's active call; other numbers are inactive results; ? = inconclusive; nt = no result given; [ ] = dose if it differs, or a comment. Most compounds without a hit are left out; they make up all but 2.6% or so of the library. Unless noted, calls follow the shape of the dose curve; as a rule, active = well fitted curve in the direction sought with a large enough effect; inconclusive = small, poorly fitted or top-dose-only effect, or another doubt; inactive = no such curve, though single readings can be large; an effect the other way counts as inactive or inconclusive.

SMILES	A549 tox	TCR activator	AT treatment	Nrf2 block	CCT chaperon mod	Nrf2 ARE act
COc1cc(CC(=O)Nc2nc(-c3ccccc3)c(C(C)=O)s2)cc(OC)c1OC	-11.4%	0.0%	7.4%	20.6µM*	-0.3	0.8%
Cc1nc2c(C(=O)NCc3ccccc3Cl)cnn2c(C)c1Cc1c(F)cccc1Cl	-4.9%	nt	nt	nt	nt	-0.4%
COc1cccc(C(=O)Nc2cc(C)c3c(=O)oc4ccccc4c3n2)c1	1.2%	-0.8%	40.5%	18.7%	0.6	?
CCOC1(/N=C(\C)NS(=O)(=O)c2ccc(Cl)cc2)C(C)=CC(=O)C=C1C	1.8%	0.8%	-0.8%	8.0%	-70.5*	2.0%
O=C(c1ccc(N2CCCC2)c([N+](=O)[O-])c1)N1CCc2ccccc2C1	-20.8%	5.8%	-14.5%	?	-1.2	2.9%
NC(=O)c1cc2ccccc2o/c1=N\NC(=O)c1ccccc1O	-9.5%	-5.8%	7.8%	8.2µM*	-0.7	0.0%
O=C(CC1C[C@H](C(=O)N2CCOCC2)[C@@]2(CCC3CCCC3)c3[nH]c4ccccc4c3CCN2C1=O)NCCN1CCOCC1 (stereo not given in full)	5.6%	7.2%	11.5%	-7.7%	0.0	-0.4%
CCC(=O)N1N=C(c2c(-c3ccccc3)c3cc(Cl)ccc3[nH]c2=O)CC1c1ccco1 (stereo not given)	?	1.8%[46.1 µM]	-3.8%	23.1µM*	-1.0	3.3%
Cc1cccc(NS(=O)(=O)c2ccc(C)c(C(=O)NC3CCN(Cc4ccccc4)CC3)c2)c1	6.7%	7.1%	nt	8.2µM*	2.5	6.6%
Cc1sc2ncnc(N3CCC(C(=O)NCC(=O)Nc4ccc(F)c(F)c4)CC3)c2c1C	?	5.0%	0.6%	18.4µM*	-1.5	0.2%
CN(C(=O)CSc1nc2ccc(NC(=O)c3cccs3)cc2s1)c1ccccc1	-16.8%	nt	nt	?	nt	4.5%
O=C(OCC#CCSc1nnc(-c2cccc3ccccc23)o1)c1cccc(C(F)(F)F)c1	0.0%	nt	nt	8.2%	nt	nt
COc1cccc(Cn2c(=O)n(-c3cccc(Cl)c3)c(=O)c3c4c(sc32)CN(C(C)=O)CC4)c1	-7.2%	nt	nt	?	nt	3.2%
COc1ccc(/C=N/Nc2nonc2N)cc1	-16.5%	-0.6%	1.9%	-4.7%	-1.2	-0.8%
CC(C)N(C(=O)Nc1ccc2nsnc2c1)C(C)C	?	-2.0%	31.6µM*	?	-0.6	14.6%
COc1cc(/C=N/Nc2ccccn2)ccc1O	-3.6%	0.9%	43.2%	?	-1.3	8.91µM*
O=c1oc2ccccc2cc1-c1nc2c(s1)CCc1ccccc1-2	?	-6.9%[46.1 µM]	25.7%	?	-1.1	3.98µM*
COc1ccc(OC)c(-n2c(SCC(=O)Nc3cccc(S(N)(=O)=O)c3)nc3ccccc3c2=O)c1	-11.4%	-8.7%	3.7%	-6.5%	-39.9*	0.0%
Cc1ccc(NC(=S)NC2CCSc3ccccc32)cc1C (stereo not given)	-21.6%	-2.6%	-2.5%	23.1µM*	0.0	0.4%
Fc1ccc(C2NC(=S)NC3=C2N2CCC3CC2)cc1 (stereo not given)	-3.0%	0.1%	3.2%	2.7%	-4.6	0.4%
COc1ccc(CNC(=O)c2ccc(CN3C(=O)C(C)=C(c4ccc(C)cc4)S3(=O)=O)cc2)cc1	7.0%	nt	nt	?	nt	-0.1%
Cc1ccc(-c2nnn(CC(=O)N(CCN3CCOCC3)C(C(=O)NC(C)(C)C)c3ccco3)n2)cc1 (stereo not given)	3.0%	0.4%	-2.2%	-0.1%	-63.3*	0.2%
O=C(Cc1ccsc1)Nc1ccc(Cl)cc1Cl	8.0%	1.1%	3.2%	-10.1%	0.4	0.2%
CCN(CC(O)CON=C1c2ccccc2-c2ccccc21)S(=O)(=O)c1ccc(C)cc1 (stereo not given)	?	-1.3%[46.1 µM]	3.3%	20.6µM*	-1.7	-0.3%
Nc1ccccc1SCC(=O)Nc1cccc2ccccc12	-4.3%	1.5%	22.5%	?	-1.9	9.0%
SMILES	A549 tox	TCR activator	AT treatment	Nrf2 block	CCT chaperon mod	Nrf2 ARE act
O=C(N/N=C/c1ccc([N+](=O)[O-])s1)c1ccncc1	-10.1%	-1.3%[46.1 µM]	-5.0%	?	-0.8	?
CS(=O)(=O)c1nc(S(=O)(=O)c2ccc(Cl)cc2)c(N2CCC(O)CC2)s1	1.4%	-3.3%	7.6%	?	-1.8	?
CCOC(=O)c1c2ccccc2[n+]([O-])n1[C@@H](C)C(N)=O	-3.3%	4.5%	3.6%	3.3%	-3.2	11.5%
CC1(C)Cc2c(c(N3CCOCC3)nc3sc4c(NCc5ccco5)nnnc4c23)CS1	-11.1%	-3.8%	-2.5%	?	0.5	4.6%
CC(C)Oc1ccc(CN=C(N)N=C(N)N)cc1Cl	-16.7%	12.5%[46.1 µM]	-0.2%	14.6µM*	1.4	-0.2%
C=CCn1c(C)cc(C(=O)COc2ccc(N(C)S(=O)(=O)c3ccc(NC(C)=O)cc3)cc2)c1C	-22.7%	4.6%	-7.4%	16.4µM*	-0.4	25.5%
CC(C(=O)Nc1ccccc1)c1ccc(-c2ccccc2)c(F)c1 (stereo not given)	-29.9%	-0.2%	nt	10.3µM*	-0.3	-0.1%
C[C@@H](C(=O)Nc1ccc2ccccc2c1)[C@H]1C[C@]1(C)[C@H](NS(=O)(=O)c1ccc(-c2ccccc2)cc1)c1ccccc1	-1.2%	4.5%	-13.1%	-8.4%	-0.8	-0.1%
COC(=O)c1ccc2c(c1)C(C)(C)C(/C=C/c1ccc(O)cc1)=[N+]2C	?	-8.7%	-2.2%	nt	0.4	?
CCOC(=O)c1c(NC(=O)COC(=O)c2cccnc2OCC)sc(C(=O)N(CC)CC)c1C	-24.7%	2.9%	14.0%	14.6µM*	0.4	4.7%
Cc1ccc(C(=O)N(CCc2ccccc2)Cc2ccccc2)cc1S(=O)(=O)N1CCOCC1	-3.7%	-3.4%	nt	?	0.1	-0.4%
COc1cc(NC(=O)COC(=O)c2[nH]c(C)c(C(C)=O)c2C)cc(OC)c1	-17.1%	1.1%	1.3%	13µM*	0.1	5.8%
O=C(CCc1ccccc1)NC(NC(=S)Nc1cccc(Cl)c1)C(Cl)(Cl)Cl (stereo not given)	-1.2%	-3.4%[46.1 µM]	-0.5%	?	-9.0	0.5%
CCOC(=O)C1CCN(C(=O)c2ccc(OCC(=O)Nc3cccc(C(F)(F)F)c3)c(OC)c2)CC1	-10.2%	1.2%	-1.6%	14.6µM*	-1.2	1.9%
COc1ccc(-n2ncc(C(=O)NCc3ccc4c(c3)OCO4)c2C2CCN(C(=O)OC(C)(C)C)CC2)cc1	-13.8%	nt	nt	16.4µM*	nt	-0.3%
Clc1cccc(CON/C=N/c2ncnc3sccc23)c1	-4.3%	0.3%	9.0%	16.4µM*	0.9	-0.6%
